Screening results: PubChem, National Center for Advancing Translational Sciences (NCATS)
PGK inhibitor: blocks T. brucei phosphoglycerate kinase; 380,000 tested, 0.043% active; Potency, µM (series often up to 57.5 µM), for inactives: at the top dose activity change, negative = inhibition, actives largely listed as inhibitors; PGK/GAPDH coupled, Kinase-Glo luminescence, 60 min; P07378; also: % is scaled to controls: 0 for no effect and ±100 for the full control effect; nearly all actives have a fitted effect of over 60% in size
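Luminescent ATP detection (Kinase-Glo Plus) follows a 60-minute room-temperature incubation, with wells lacking PGK as controls. Buffer: 100 mM TEA (pH 7.6), 5 mM MgCl2, 0.01% Tween-20. Coupling enzyme GAPDH (100 nM final) supplies unstable 1,3-BPG in-well.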
POLK inh: blocks human DNA polymerase kappa activity; purified Pol kappa, fluorescent DNA synthesis assay, 10 min; Potency, µM (titrated, usually from 107 µM), inactives show at the highest dose activity, negative = inhibition, most hits filed as inhibitors; 400,000 tested, 0.53% active; AID 588579; also: % is scaled to controls: 0 for no effect and ±100 for the full control effect
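Inhibition of 10 nM Pol kappa is measured by a fluorescent read-out at 0 and 10 min following addition of 50 nM substrate (final), with a 15-min room-temperature compound preincubation.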
Pol eta inh: DNA polymerase eta (human) inhibition. AID 588591. Q9Y253. recombinant Pol eta, fluorescent DNA replication assay. Potency, µM (top dose mostly 114 µM), inactives show at the top dose activity change, negative = inhibition, usual class: inhibitors. 390,000 tested, 1.2% active; also: % is scaled to controls: 0 for no effect and ±100 for the full control effect
Target sequence (Q9Y253 whole entry, looked up): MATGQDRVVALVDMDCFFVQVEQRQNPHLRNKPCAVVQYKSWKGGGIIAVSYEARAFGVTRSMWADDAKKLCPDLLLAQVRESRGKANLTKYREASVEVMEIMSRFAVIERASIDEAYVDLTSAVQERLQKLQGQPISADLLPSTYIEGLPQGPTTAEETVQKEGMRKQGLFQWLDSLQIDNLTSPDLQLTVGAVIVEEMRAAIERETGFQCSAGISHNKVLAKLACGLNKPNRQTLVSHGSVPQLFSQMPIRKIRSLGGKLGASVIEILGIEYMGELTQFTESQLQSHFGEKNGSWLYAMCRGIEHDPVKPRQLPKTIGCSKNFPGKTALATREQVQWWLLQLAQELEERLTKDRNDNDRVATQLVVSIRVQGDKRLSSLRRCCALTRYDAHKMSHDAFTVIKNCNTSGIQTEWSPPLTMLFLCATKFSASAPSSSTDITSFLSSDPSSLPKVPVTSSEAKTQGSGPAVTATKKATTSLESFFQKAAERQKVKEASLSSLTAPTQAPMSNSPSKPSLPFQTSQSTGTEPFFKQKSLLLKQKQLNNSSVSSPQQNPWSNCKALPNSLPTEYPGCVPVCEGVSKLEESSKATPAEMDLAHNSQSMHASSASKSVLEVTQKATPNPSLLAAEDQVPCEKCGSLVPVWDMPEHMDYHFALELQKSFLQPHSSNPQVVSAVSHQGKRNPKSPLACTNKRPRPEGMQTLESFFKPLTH
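Fluorescent replication assay: 50 nM final substrate added after a 15 min room-temperature compound preincubation with 10 nM enzyme. Signal taken at 0 min and again at 10 min.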
POLI inh: blocks human DNA polymerase iota activity; Q9UNA4; Pol iota fluorescent replication assay, 10 min; Potency, µM (series often up to 115 µM), for the others: at the highest dose activity, negative = inhibition, most hits filed as inhibitors; 390,000 tested, 1% active; AID 588590
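Pol iota at 10 nM preincubated 15 min with compounds at room temperature; reaction started with fluorescent substrate, 50 nM final. Fluorescence read kinetically at 0 and 10 min; buffer-only wells as negative control.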
FEN1 inhibitor: inhibitors of human flap endonuclease 1; P39748; 390,000 tested, 0.35% active; Recombinant FEN1 flap cleavage, fluorescence, 15 min; AID 588795; Potency, µM (doses to about 114 µM), without a hit: at the top dose activity change, negative = inhibition, hits mostly inhibitors; also: % is scaled to controls: 0 for no effect and ±100 for the full control effect; nearly all actives have a fitted effect of over 65% in size
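FEN1 at 10 nM, compound pretreatment for 15 min (room temperature), 50 nM final substrate to initiate; endpoint reads at 0 and 15 min; DMSO-only plates used as vehicle background.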
POLB inh: DNA polymerase beta (human) inhibition | P06746 | Pol beta primer extension/strand displacement, fluorescence kinetic | Potency, µM (doses to about 114 µM), for the others: at the highest dose activity change, negative = inhibition, usual class: inhibitors | 340,000 tested, 1.3% active; also: % is scaled to controls: 0 for no effect and ±100 for the full control effect
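Pol beta (10 nM) was preincubated with compound for 15 min at room temperature. The reaction was then started with 50 nM substrate and read immediately and after a further 10 min at room temperature.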
* hit, by the source's call; [ ] = remark or other dose. The list is not random: actives were taken first. Their share in the collection is about 2.4%. Calls follow the shape of the dose curve; as a rule, active = well fitted curve in the direction sought with a large enough effect; inconclusive = small, poorly fitted or top-dose-only effect, or another doubt; inactive = no such curve, though single readings can be large; an effect the other way counts as inactive or inconclusive. Potency is read from the fitted curve at half-maximal effect.

What do the screens show for `CCc1ccc(CNC(=O)C2Cc3cc(S(=O)(=O)N4CCCCCC4)ccc3N2C(C)=O)cc1` (configuration not stated)?
PGK inhibitor: inactive; POLK inh: -4.8%[60.1 µM]; Pol eta inh: -11.9%; POLI inh: 5.1%; FEN1 inhibitor: 3.0%; POLB inh: 2.2%

Results for CC1(C)CC[C@]2(C(=O)O[C@@H]3O[C@H](CO)[C@@H](O)[C@H](O)[C@H]3O)CC[C@]3(C)C(=CCC4[C@@]5(C)CC[C@H](O[C@@H]6O[C@H](C(=O)O)[C@@H](O[C@H]7OC[C@@H](O)[C@@H](O)[C@@H]7O)[C@H](O)[C@H]6O)C(C)(C)C5CC[C@]43C)[C@@H]2C1 (some centres not stated) ?
PGK inhibitor: 8.4%; POLK inh: -7.2%; Pol eta inh: -5.0%; POLI inh: -6.0%; FEN1 inhibitor: 4.4%

What do the screens show for `CCc1nnc(NS(=O)(=O)c2ccc(N3C(=O)C4CC=C(Cl)CC4C3=O)cc2)s1` (configuration not stated)?
PGK inhibitor: -4.7%; POLK inh: -17.4%; Pol eta inh: 44.7µM*; POLI inh: inconclusive; FEN1 inhibitor: -15.2%; POLB inh: 26.8%

How did CCCCCC(O)C=CC1C(O)CC(O)C1CC=CCCCC(=O)O (configuration not stated) do in these assays?
PGK inhibitor: -6.1%; Pol eta inh: -5.7%

What do the screens show for `O=C(O)C1Cc2ccccc2CN1S(=O)(=O)c1ccccc1` (configuration not stated)?
PGK inhibitor: -1.4%; POLK inh: -7.6%; Pol eta inh: 79.4µM*; POLI inh: 54.8%; FEN1 inhibitor: 5.6%; POLB inh: -8.9%

How did O=C(/C=C/c1ccco1)NC(=S)Nc1cccc([N+](=O)[O-])c1 do in these assays?
PGK inhibitor: -1.4%; POLK inh: inconclusive; Pol eta inh: 50.1µM*; POLI inh: inconclusive; FEN1 inhibitor: -23.5%; POLB inh: 39.8µM*

What do the screens show for `COc1ccc(NC(=O)/C(C#N)=C/c2ccc(-c3ccccc3C(=O)O)o2)cc1`?
PGK inhibitor: -7.6%; POLK inh: -22.1%; Pol eta inh: -17.0%; POLI inh: 18.2%; FEN1 inhibitor: -13.9%; POLB inh: 23.2%

Results for Cc1cc(NS(=O)(=O)c2ccc(NC(=O)c3ccco3)cc2)nc(C)n1 ?
PGK inhibitor: 1.8%; POLK inh: -7.9%; Pol eta inh: inconclusive; POLI inh: -4.4%; FEN1 inhibitor: -0.5%; POLB inh: -0.6%

Results for FC(F)(F)c1cccc(N2CCC(N=CN3CCCCCC3)=N2)c1 ?
PGK inhibitor: -7.1%; POLK inh: -11.6%; Pol eta inh: 89.1µM*; POLI inh: -11.9%; FEN1 inhibitor: 9.5%; POLB inh: 9.1%

How did Cc1sc2nc(SCC(=O)NCc3ccco3)n(C)c(=O)c2c1C do in these assays?
PGK inhibitor: -9.7%; POLK inh: -4.9%; Pol eta inh: inconclusive; POLI inh: inconclusive; FEN1 inhibitor: -9.8%; POLB inh: 26.9%

Results for COc1ccc(NC2CCCN(C(=O)CCN3CCOCC3)C2)cc1 (configuration not stated) ?
PGK inhibitor: inactive; POLK inh: -1.6%; Pol eta inh: -2.6%; POLI inh: 79.4µM*; FEN1 inhibitor: 1.1%; POLB inh: 3.7%

Results for CCC(=O)NC1=C(Cl)C(=O)C(NC(=O)CC)=C(Cl)C1=O ?
PGK inhibitor: inactive; POLK inh: 0.9%; Pol eta inh: inconclusive; POLI inh: 1.78µM*; FEN1 inhibitor: inconclusive; POLB inh: 10.9%

Results for c1ccc(-c2nc3nonc3c3nc4ccccc4n23)cc1 ?
PGK inhibitor: -5.4%; POLK inh: -3.1%; Pol eta inh: -2.2%; POLI inh: 22.6%; FEN1 inhibitor: -5.5%; POLB inh: 44.7µM*

Results for Clc1ccc(OCc2nc(-c3ccc(-n4cccc4)cc3)no2)cc1 ?
PGK inhibitor: -11.4%; POLK inh: -22.2%; Pol eta inh: -8.9%; POLI inh: 89.1µM*; FEN1 inhibitor: -9.5%; POLB inh: 0.1%

What do the screens show for `O=S(=O)(c1ccc(Cl)cc1)c1nc(-c2cccs2)oc1SCc1ccc(F)cc1`?
PGK inhibitor: -7.8%; POLK inh: 3.8%; Pol eta inh: -18.6%; POLI inh: 18.5%; FEN1 inhibitor: -13.4%; POLB inh: -3.7%

What do the screens show for `C[N+]1(CC(=O)c2ccc(-c3ccccc3)cc2)CCOCC1`?
POLK inh: 0.5%; POLI inh: 42.6%; FEN1 inhibitor: -1.9%

What do the screens show for `COCCCn1c(-c2ccco2)nc2ccccc2c1=O`?
PGK inhibitor: -1.0%; POLK inh: 7.4%; Pol eta inh: -4.9%; POLI inh: 5.7%; FEN1 inhibitor: 5.3%; POLB inh: 34.3%

Results for CCCN1C(=O)/C(=C/C=C2\N(CC)c3ccccc3C2(C)C)SC1=S ?
PGK inhibitor: -2.6%; POLK inh: -4.9%; Pol eta inh: 56.2µM*; POLI inh: 36.4%; FEN1 inhibitor: inconclusive; POLB inh: 7.0%

Results for O=c1cc(-c2ccccc2)nc2cc(-c3ccco3)[nH]n12 ?
PGK inhibitor: -6.5%; POLK inh: 3.3%; Pol eta inh: -13.9%; POLI inh: 14.4%; FEN1 inhibitor: 4.2%; POLB inh: 50.1µM*

How did COc1ccc(CNC(=O)Nc2cc(C)cc(C)c2)cc1 do in these assays?
PGK inhibitor: inactive; POLK inh: -1.2%; Pol eta inh: -0.9%; POLI inh: 19.8%; FEN1 inhibitor: -3.2%; POLB inh: 31.6µM*

What do the screens show for `O=C(COC(=O)C12CC3CC(CC(Cl)(C3)C1)C2)NCc1ccco1`?
POLK inh: 2.0%; POLI inh: 16.6%; FEN1 inhibitor: 0.7%

How did COc1cc(/C=C2\C(=O)ON=C2c2ccccc2)cc(Cl)c1O do in these assays?
PGK inhibitor: -12.6%; POLK inh: -9.7%; Pol eta inh: -14.5%; POLI inh: inconclusive; FEN1 inhibitor: -20.8%; POLB inh: -24.7%

Results for Cc1ccnc(SCC(=O)Nc2oc(-c3ccccc3)c(-c3ccccc3)c2C#N)n1 ?
PGK inhibitor: 0.6%; POLK inh: -16.3%; Pol eta inh: -13.5%; POLI inh: -8.4%; FEN1 inhibitor: -0.4%; POLB inh: 13.2%

How did CC1CCN(C(=O)Nc2ccc3nc(-c4ccco4)c(-c4ccco4)nc3c2)CC1 do in these assays?
POLK inh: 8.91µM*; POLI inh: 14.1µM*; FEN1 inhibitor: 15.8µM*

What do the screens show for `CCCCCCCCCCCCCCCCCCN(CCCCCCCCCCCCCCCCCC)c1ccc(C=O)cc1`?
POLK inh: -6.3%; POLI inh: 8.6%; FEN1 inhibitor: -1.0%

What do the screens show for `CCOc1ccc(/C=C/C(=O)c2cc(Br)ccc(=O)c2O)cc1`?
PGK inhibitor: -10.5%; POLK inh: inconclusive; Pol eta inh: inconclusive; POLI inh: inconclusive; FEN1 inhibitor: 44.7µM*; POLB inh: inconclusive

What do the screens show for `O=C(Nc1cccc(S(=O)(=O)NC2=NCCCCC2)c1)c1cc(-c2ccccc2)nc2ccccc12`?
PGK inhibitor: inactive; POLK inh: -9.7%; Pol eta inh: -4.0%; POLI inh: 9.0%; FEN1 inhibitor: -17.0%; POLB inh: 9.1%

What do the screens show for `CC(=O)c1c(C)[nH]c(C(=O)OCC(=O)c2c[nH]c3ccccc23)c1C`?
PGK inhibitor: inactive; POLK inh: -5.7%; Pol eta inh: 0.7%; POLI inh: 79.4µM*; FEN1 inhibitor: -18.3%
